D3 ag: D3 dopamine receptor (human) agonism; 0.58% of 410,000 active; max activation, %; P35462; D3R DiscoveRx beta-arrestin cells, luminescence, 90 min; in the data active means max activation above about 30%
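Cells at 1500/well, incubated overnight, then treated with pinned compounds (dopamine as control) for 90 min at 37 degrees C. DiscoveRx reagent added for 30 - 60 minutes at room temperature; luminescence read.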
B2AR arrestin: agonists driving beta-arrestin recruitment to human beta2-adrenergic receptor | P07550 | beta-arrestin recruitment to beta2AR, cell-based reporter | Potency, µM (doses to about 46.1 µM), most hits filed as activators | 0.02% of 330,000 active; further: nearly all actives have a fitted effect of over 65% in size
D3 antag: D3 dopamine receptor (human) antagonism. AID 652054. max response, negative = inhibition, %. 2.5% of 360,000 active. D3R cells, DiscoveRx beta-arrestin luminescence, antagonist mode; stronger effect = lower value; in the data active means max response below about -50%; inconclusive means no clear call, values can overlap the other calls
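Cells expressing the human receptor were seeded at 1500 cells/well, incubated overnight at 37 degrees C in 5% CO2, then exposed to library compounds with dopamine controls for 90 minutes at 37 degrees C before luminescent detection.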
mIDH1 inhibitor: human IDH1 R132H inhibition; O75874; IDH1-R132H enzyme, NADPH consumption, diaphorase/resazurin fluorescence; Potency, µM (titrated, usually from 76.6 µM), usual class: inhibitors; 0.093% of 390,000 active; further: nearly all actives have a fitted effect of over 65% in size
Target sequence (O75874 whole entry R132H, stated change not applied): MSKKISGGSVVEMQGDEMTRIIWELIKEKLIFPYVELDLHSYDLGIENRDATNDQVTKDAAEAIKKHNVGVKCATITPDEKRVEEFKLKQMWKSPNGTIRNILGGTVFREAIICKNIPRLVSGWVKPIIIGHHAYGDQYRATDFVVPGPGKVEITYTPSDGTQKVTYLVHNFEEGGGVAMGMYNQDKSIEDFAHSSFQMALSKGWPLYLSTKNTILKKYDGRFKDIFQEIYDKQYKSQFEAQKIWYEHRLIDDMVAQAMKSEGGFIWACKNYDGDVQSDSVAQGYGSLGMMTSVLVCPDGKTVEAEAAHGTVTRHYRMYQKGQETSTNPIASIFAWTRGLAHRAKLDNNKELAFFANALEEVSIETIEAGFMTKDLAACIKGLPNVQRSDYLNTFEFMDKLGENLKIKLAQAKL
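IDH1-R132H (0.5 ug/mL) preincubated 30 min with compound, then NADPH (0.016 mM) and alpha-KG (2 mM) added; 80 min at RT, pH 7.5. Remaining NADPH coupled via diaphorase/resazurin to fluorescence (540/590 nm); concentration-response curves normalized to no-enzyme control.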
a7 integrin act: integrin-mediated muscular dystrophy alleviation activation; alpha7betagal myoblasts, beta-gal FDG fluorescence, 48 h; Potency, µM (series often up to 38.3 µM), actives largely listed as activators; 0.064% of 350,000 active; further: nearly all actives have a fitted effect of over 60% in size
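Alpha7betagal+/- myoblasts (passage 13) were plated 16-24 hr, then exposed to compounds (1:260 dilution of DMSO stock) for 48 hours at 37C. After MPER lysis, β-galactosidase reporter activity was read as FDG fluorescence (ex 480/em 540) after 30 minutes.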
Hits are given with their value; . = inactive; ? = inconclusive; / = not tested or not shown. The list is not random: actives were taken first. Their share in the collection is about 2.9%. Unless noted, the call rests on the fitted dose curve; in most records, active means well fitted curve in the direction sought with a large enough effect; inconclusive means small, poorly fitted or top-dose-only effect, or another doubt; inactive means no such curve, though single readings can be large; an effect the other way counts as inactive or inconclusive.

SMILES | D3 ag | B2AR arrestin | D3 antag | mIDH1 inhibitor | a7 integrin act
C[C@H](NC(=O)CCn1nnc2ccccc2c1=O)C(=O)O | . | . | . | . | .
COc1cc(Cl)ccc1OC1(C)CCN(Cc2ccc3ccccc3c2)C1 (configuration not stated) | . | / | -116 | / | /
Cc1onc(-c2ccccc2)c1C(=O)NC(=S)Nc1sc2c(c1C#N)CCC(C)C2 (configuration not stated) | 34.9 | . | . | . | .
CCn1nc(C)cc1-c1nnc(Sc2ncc([N+](=O)[O-])s2)n1C | . | . | -117.4 | . | .
O=C(c1cccc2ccccc12)N1CCC(N2CCN(c3ccccc3)CC2)CC1 | 74.5 | . | -58.2 | . | .
COCC1CCCN(Cc2cn(-c3ccccc3F)nc2-c2cc(C)sc2C)C1 (configuration not stated) | . | . | -71 | . | .
COc1ccccc1/C=C1\SC(N2CCC(C)CC2)=NC1=O | . | . | -65 | . | ?
Nn1c(SCc2ccccc2)nc2c(cnn2-c2ccccc2)c1=O | . | . | . | . | .
CC1CCCN(CCOc2ccc3ccccc3c2Br)C1 (configuration not stated) | . | . | -96 | . | .
Cc1nc2nc(C)c(CCC(=O)NCc3ccccc3)c(C)n2n1 | . | / | / | . | /
CC(=O)NC(c1ccco1)c1cc(Cl)c2cccnc2c1O (configuration not stated) | / | . | / | / | /
O=C(CN1CCN(c2cccc(Cl)c2)CC1)Nc1nccs1 | . | . | . | . | ?
Cc1oc(-c2cc(F)ccc2F)nc1CN1CCCN(C(=O)c2ccco2)CC1 | . | . | -81 | . | .
COc1ccc(NC(=O)c2cc(-c3cc(Cl)ccc3OC)n[nH]2)cc1OC | . | / | . | / | /
COc1cc(=O)n(C)c2ccccc12 | . | . | . | . | 2.2µM
CC[C@H](C)[C@H]1CNC(=O)C(=O)N1CC1CCN(CCc2ccc(Cl)c(Cl)c2)CC1 | . | / | . | . | .
Cc1oc(-c2cccc(F)c2)nc1CN1CCCN(C(=O)c2ccco2)CC1 | . | . | -62 | . | .
COc1cc(OC)c(NC(=O)c2ccc3c(Cl)c4c(nc3c2)CCCC4)cc1Cl | . | / | / | . | /
Cc1cc(Cl)ccc1NC(=O)CN1CCC(C(O)(c2ccccc2)c2ccccc2)CC1 | . | . | -62 | . | .
COC(=O)c1[nH]c2ccc(C)cc2c1NC(=O)CN1CCN(c2ccc(F)cc2)CC1 | . | . | . | . | .
Cc1cc(C)cc(N2C(=O)CSC2c2cccs2)c1 (configuration not stated) | . | . | . | . | .
CCN(CC)CCNC(=O)C1CCN(c2nn3cc(-c4ccc(F)cc4)nc3s2)CC1 | . | / | / | . | /
CCN1C(=O)c2ccccc2S(=O)c2ccc(C(=O)NCc3ccc(OC)cc3)cc21 (configuration not stated) | . | . | -51 | . | .
CCCOc1ccc(C(=O)N2CCCC2C(=O)O)cc1 (configuration not stated) | . | . | -61 | . | .
COC(=O)c1ccccc1NC(=O)c1nc(S(=O)(=O)Cc2ccccc2)ncc1Cl | . | . | -77 | . | .
SMILES | D3 ag | B2AR arrestin | D3 antag | mIDH1 inhibitor | a7 integrin act
Cc1cc(C)cc(NC(=O)c2ccc3oc(=O)c(S(=O)(=O)c4ccc(F)cc4)cc3c2)c1 | . | / | / | . | /
CN(C)CC(CCC(CN(C)C)C(=O)c1ccccc1)C(=O)c1ccccc1 (configuration not stated) | . | . | -80.3 | . | .
C=CCn1c(Cc2ccccc2)nc2c(cnn2-c2ccccc2)c1=O | 39.2 | . | . | . | .
COc1cccc(NC(=S)N(CCCN2CCCC(C)C2)Cc2cccs2)c1 (configuration not stated) | . | . | -80 | . | .
C=CCc1ccc(OCCOCCN(C)C)c(OC)c1 | . | . | -71 | . | .
C(=NN1CCCCCC1)c1ccccc1 | . | / | . | . | .
Cn1cc(C(=O)N2CCN(c3cccc(Cl)c3)CC2)c(=O)c2cc(S(=O)(=O)N3CCCC3)ccc21 | . | / | / | . | /
O=C(O)CCCNc1cc(N2CCN(C3CCCCC3)CC2)c2noc3c2c1C(=O)c1ccccc1-3 | . | / | / | . | /
Cc1cccc2sc(NS(=O)(=O)c3ccccc3)nc12 | . | . | -64.5 | . | .
Cc1ccccc1NC(=O)Cc1nc(COC(=O)c2cccc(C)c2O)cs1 | . | . | . | . | .
C[C@@H]1[C@H]2[C@@H](O[C@@H]3O[C@H](CO)[C@@H](O)[C@H](O)[C@H]3O)OC=C(C(=O)O)[C@H]2C[C@@H]1O | 43 | . | . | . | .
COc1cccc(-n2ccnc2SCC(=O)Nc2nc3ccc(C)cc3s2)c1 | . | / | / | . | /
Cc1ccc(O)c(C(=O)CC(=O)c2ccccc2Cl)c1 | . | . | . | . | .
Cc1ccccc1OCC(=O)Nc1cccc(C(=O)OCc2cc(=O)n3c(C)csc3n2)c1 | . | / | / | . | /
CS(=O)(=O)NC1CCN(Cc2ccccc2)CC1 | . | . | ? | . | .
S=C(NCCc1ccccc1)N1CCN(C(=S)NCCc2ccccc2)CC1 | . | . | . | . | .
c1cc2c(cc1-n1cnnn1)OCO2 | . | . | . | . | .
CC1(C)CC(=O)C(C=Nc2cc(C(=O)c3ccccc3)ccc2N)=C(O)C1 | . | . | -125 | . | .
CC1(Oc2ccccc2)CCN(Cc2ccc(-c3ccccn3)cc2)C1 (configuration not stated) | . | / | -79 | / | /
O=C(NN1C(=O)/C(=C/c2ccc(O)c(O)c2)SC1=S)c1ccccc1 | . | . | -63.0 | . | .
COc1ccc(C(=O)/C=C/c2ccccc2)c(O)c1 | . | . | ? | . | .
Cc1nc(-c2ccc(Cl)cc2)sc1C1(C)CC(c2ccccc2Br)=NO1 (configuration not stated) | 57 | / | . | . | .
COc1cc2c(cc1OC)C(C1C(=O)CC(C)(C)CC1=O)N(C(=O)CCl)CC2 (configuration not stated) | . | . | . | . | ?
CC(C)NC(=O)CSc1nnc(C2CC2)n1-c1ccccc1 | . | . | -50.9 | . | .
CCCCCCCCCCCCCCCCSCC(COC)COP(=O)([O-])OCC[N+](C)(C)C (configuration not stated) | . | / | / | / | /
SMILES | D3 ag | B2AR arrestin | D3 antag | mIDH1 inhibitor | a7 integrin act
Cc1ccc(C(=O)COC(=O)c2cc(Cl)ccc2O)cc1[N+](=O)[O-] | . | . | . | . | .
Clc1ccc(SCCOCCN2CCCCC2)cc1 | . | . | -79.8 | . | .
CCC[C@@H]1C[C@@H](C(=O)N[C@@H]([C@H]2O[C@H](SC)[C@H](O)[C@@H](O)[C@H]2O)[C@H](C)Cl)N(C)C1 | . | / | / | / | /
COc1ccc(S(=O)(=O)N2CCOCC2)cc1NC(=O)COc1cccnc1[N+](=O)[O-] | . | . | -63 | . | .
COc1ccc2c(c1)c1c(c(=O)n(-c3ccc(F)c(Cl)c3)c(=O)n1CC(N)=O)n2C | . | / | / | . | /
CCc1ccc2c(c1)c(=O)c(S(=O)(=O)c1ccc(F)cc1)cn2CC(=O)Nc1ccc(C)cc1C | . | / | / | . | /
